# An excerpt weighted towards active compounds, which were near 3.1% of everything screened.
# ALOX12 inhib = 12-hLO (ALOX12) enzyme inhibition. P18054. purified 12-hLO, xylenol orange hydroperoxide absorbance. Potency, µM (doses to about 57.1 µM), for the others: at the top dose activity change, negative = inhibition, hits mostly inhibitors. 0.12% of 150,000 active. AID 1452; note: potency is the fitted concentration of half-maximal effect; nearly all actives have a fitted effect of over 55% in size
# Target sequence (P18054 whole entry, looked up): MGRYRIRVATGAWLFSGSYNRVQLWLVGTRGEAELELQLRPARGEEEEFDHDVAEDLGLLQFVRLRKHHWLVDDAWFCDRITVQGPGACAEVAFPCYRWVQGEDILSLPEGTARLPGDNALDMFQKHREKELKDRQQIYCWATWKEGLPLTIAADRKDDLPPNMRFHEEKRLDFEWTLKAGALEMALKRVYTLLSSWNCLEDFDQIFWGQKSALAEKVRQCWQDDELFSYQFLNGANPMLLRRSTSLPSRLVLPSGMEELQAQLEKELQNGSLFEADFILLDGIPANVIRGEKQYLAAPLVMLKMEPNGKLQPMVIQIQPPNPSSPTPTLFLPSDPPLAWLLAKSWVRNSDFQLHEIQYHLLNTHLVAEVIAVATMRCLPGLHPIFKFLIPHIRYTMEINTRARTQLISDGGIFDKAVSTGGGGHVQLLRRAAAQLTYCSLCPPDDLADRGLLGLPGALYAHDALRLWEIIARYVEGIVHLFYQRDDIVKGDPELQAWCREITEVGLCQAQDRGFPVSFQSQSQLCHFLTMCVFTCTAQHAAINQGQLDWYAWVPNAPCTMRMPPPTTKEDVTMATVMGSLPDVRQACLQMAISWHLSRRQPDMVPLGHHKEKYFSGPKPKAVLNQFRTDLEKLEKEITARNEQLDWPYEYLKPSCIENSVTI
#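 Hydroperoxide output read as Fe(III)-xylenol orange absorbance, 573-to-405 nm ratio, after 30 min reaction with 40 uM arachidonic acid. Enzyme: 150 nM purified human 12hLO, 15 min compound preincubation; 25 mM Hepes pH 7.0, room temperature.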
# PNC inhibitor = perinucleolar compartment assembly inhibition | PC3M PTB-GFP, PNC prevalence imaging, 16 h; stronger effect = lower value | AID 2417 | 3.1% of 140,000 active | activity change (PNC), negative = inhibition, % at 10 µM;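 active = readout at or below -70, meaning at least 70% loss of cells showing the perinucleolar compartment, a nuclear body marking cancer cells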;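 note: plate controls were DMSO wells for no effect and camptothecin positive control wells for full effect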
#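 Compounds are pinned in duplicate onto adhered PC3M cells stably expressing GFP-tagged PTB and incubated 16 h at 37 C. Cells are then fixed, nuclei stained with Hoechst, and PNC-positive cells counted.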
# 15-hLO-2 inh = blocks human 15-lipoxygenase 2 activity; O15296; purified 15hLO-2, xylenol orange hydroperoxide absorbance; Potency, µM (series often up to 57.1 µM), for the others: at the top dose activity change, negative = inhibition, actives largely listed as inhibitors; 0.56% of 110,000 active; note: potency is the fitted concentration of half-maximal effect; nearly all actives have a fitted effect of over 60% in size
#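 Purified human 15hLO-2 (50 nM) preincubated 15 min with compound, then 45 uM arachidonic acid for 90 min at RT in 25 mM Hepes pH 7.5, 0.01% Triton X-100. Hydroperoxide detected by Fe-xylenol orange; 573/405 nm absorbance ratio.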
# Starred values were filed as active, the others as inactive; ? = inconclusive; nt = not tested or not shown; [ ] = another dose, or the depositor's remark. Unless noted, calls come from the whole dose curve; as a rule, active = well fitted curve in the direction sought with a large enough effect; inconclusive = small, poorly fitted or top-dose-only effect, or another doubt; inactive = no such curve, though single readings can be large; an effect the other way counts as inactive or inconclusive. Unless noted, % is set by controls: 0 for no effect and ±100 for the full control effect.
SMILES,ALOX12 inhib,PNC inhibitor,15-hLO-2 inh
CC(C)NC(=O)N1CC[C@@]2(CCCN(C(=O)Oc3ccccc3)C2)C1,1.4%,nt,2.0%
O=C(c1csnn1)N1CCC[C@@]2(CCN(Cc3ccccc3)C2)C1,3.4%,nt,11.0%
COc1ccccc1C(=O)Nc1ccc2nc(SCC(=O)N(C)C)sc2c1,-1.8%,-113.8*,nt
CC(=O)OCCCNc1cc(Sc2ccc(Cl)cc2)c2nonc2c1[N+](=O)[O-],-1.9%,45.1,nt
COc1cc(NC(=S)Nc2cccnc2)cc(OC)c1OC,-4.4%,18.4,-1.3%
COc1ccc(/C(C#N)=C/c2c(-c3ccc(Cl)cc3)nc3c(C)cccn23)cc1,-2.2%,4.5,32.1%
O=C(O[C@@H]1Cc2c(O)cc(O)cc2OC1c1ccc(O)c(O)c1)c1cc(O)c(O)c(O)c1 (some centres undefined),-23.8%,nt,?
CC(C)=CC(=O)Nc1nnc(C)s1,-0.1%,-108.1*,nt
CSc1nc(N)c2ncn([C@@H]3O[C@@H](COP(=O)(O)OP(=O)(O)O)[C@@H](O)[C@H]3O)c2n1,-6.9%,nt,2.8%
O=c1c(-c2ccc(F)cc2)nc2cncnc2n1C1CC1,-0.6%,nt,0.3%
Clc1ccc(-c2nc(N3CCCCC3)nc3ccccc23)cc1,0.2%,-100.0*,nt
O=C(Cc1cccs1)Nc1nnc(Cc2ccccc2)s1,-4.6%,19.2,nt
COc1ccc(S(=O)(=O)N(C(C)=O)c2ccc3oc(=O)sc3c2)cc1,8.91µM*,4.5,-23.3%
CN(C)CCCc1c2ccccc2nc2ccc(Cl)cc12,7.3%[11.4 µM],nt,15.1%[11.4 µM]
O=C(NNS(=O)(=O)c1ccccc1)c1cnn(-c2ccccc2)c1-n1cccc1,1.1%,-17.7,nt
COC(=O)N[C@H](CC(C)=O)c1ccccc1,-3.1%,-98.9*,nt
Cc1ccc(OCCn2cc(C#N)c3ccccc32)cc1,-3.3%,?,nt
COc1ccccc1-c1ccc2ncnc(NCc3cnc(C)cn3)c2c1,nt,nt,32.6%
COC(=O)C1C(=O)C2=C(CC1C)NC(C)=C(C(=O)OC1CCCCC1)C2c1ccc(N(C)C)cc1 (centres undefined),-9.0%,-100.0*,nt
C=CCNc1nc(Cl)ncc1F,-5.0%,-119.3*,nt
CN1CCCC2(CCN(C(=O)c3cc(C(F)(F)F)cc(C(F)(F)F)c3)CC2)C1,-0.8%,nt,24.9%
CCOC(=O)c1cnc2cc(-c3ccc(Cl)cc3)nn2c1N,-0.6%,4.7,-0.9%
COc1cc(Nc2ccccc2Cl)c([N+](=O)[O-])nc1[N+](=O)[O-],1.3%,-92.3*,-21.3%
O=C(c1ccc(F)cc1)N1CCN(c2cc(N3CCCCC3)c(F)cc2[N+](=O)[O-])CC1,-8.1%,41.1,-7.4%
COCCN(C(=O)Nc1ccc(OC)cc1OC)C1CCN(C(C)C)CC1,2.2%,-18.3,7.6%
SMILES,ALOX12 inhib,PNC inhibitor,15-hLO-2 inh
CCC(C)[C@H](NC(=O)Nc1ccc(C(C)=O)cc1)C(=O)OC (some centres undefined),2.8%,-81.9*,-9.6%
COC(=O)c1ccc(NC(=S)Nc2ccccn2)cc1,-12.4%,?,nt
Cc1cc(C2N=C(N)Nc3nc4ccccc4n32)c(C)n1-c1ccccc1Cl (centres undefined),-6.6%,-99.1*,31.3%
O=[N+]([O-])c1ccc(Oc2ccc(-c3cnc4ccccc4n3)cc2[N+](=O)[O-])cc1,-3.2%,21.5,nt
C/C(=N\NC(=O)c1ccncc1)C12CC3CC(CC(C3)C1)C2,-1.6%,-118.2*,nt
Cc1cccc(NCCNc2cccc(C)c2)c1,2.6%,8.2,-23.8%
C/C(=N\O)C1(C)N(O)C(C)(C)C(c2ccc(F)cc2)=[N+]1[O-] (centres undefined),6.6%,51.0,-10.2%
Cc1cc(C)n(-c2ccc(C(=O)OCC(=O)Nc3ccc(S(=O)(=O)N4CCOCC4)cc3)cc2)n1,-6.7%,-86.8*,6.6%
O=C(O)c1ccccc1NS(=O)(=O)c1cccc2cccnc12,-1.4%,23.1,-7.0%
O=C(C1CCCN(Cc2cccnc2)C1)N1CCCCC1 (centres undefined),-12.0%,-81.9*,-15.6%
COC(=O)c1ccccc1NC1=C/C(=N\S(=O)(=O)c2cccs2)c2ccccc2C1=O,-7.2%,-22.2,-21.8%
COC(=O)C(Cc1ccccc1)NC(=O)C(CC(C)C)NC(=O)OC(C)(C)C (centres undefined),0.6%,-112.0*,nt
CC1=CS(=O)(=O)CC1Sc1ncn[nH]1 (centres undefined),1.3%,-100.0*,nt
O=C(CSc1nc2c(sc3ccccc32)c(=O)n1-c1ccccc1)NCc1ccco1,-4.1%,?,nt
Cc1ccc(C(=O)CSc2n[nH]c(-c3ccco3)n2)cc1C,-4.7%,5.2,-4.6%
Cc1cc(-c2ccco2)n2c(nc3ccccc32)c1C#N,1.7%,61.3,-11.5%
CC(=O)N1CCC[C@@]2(CCN(Cc3ccccc3)C2)C1,-4.8%,nt,2.5%
Cn1c(SCC(=O)Nc2ccc3cn[nH]c3c2)nnc1-c1cccs1,0.5%,0.3,1.2%
CCc1ccc(C(=O)Nc2ccc(S(=O)(=O)Nc3nc(C)cc(C)n3)cc2)o1,5.9%,-106.5*,-7.0%
O=S(=O)(c1cccc2c(S(=O)(=O)N3CCCC3)cccc12)N1CCCC1,4.6%,-129.2*,-6.0%
COc1ccc(Oc2ncc3ncc(=O)n(C4CC4)c3n2)cc1,nt,nt,-5.2%
O=[N+]([O-])c1ccc(N/N=C/c2ccc[nH]2)cc1,6.31µM*,-96.7*,nt
Cc1ccc(C(=O)NN2C(=O)/C(=C/c3cccn3C)SC2=S)cc1,-17.4%,?,nt
COc1cccc(/C=C2\N=C3CCCCCN3C2=O)c1,-11.2%,27.3,-1.9%
CCCCOc1ccc(Cl)cc1CSc1n[nH]c(C)n1,-1.0%,-1.0,nt
SMILES,ALOX12 inhib,PNC inhibitor,15-hLO-2 inh
CN(CC(=O)O)Cc1c(O)c(Cl)cc(Cl)c1Cl,-12.9%[11.4 µM],nt,-1.3%[11.4 µM]
Nc1nc2c(c(=O)[nH]1)N[C@H](CCNc1ccc(C(=O)O)cc1)CN2,1.1%[11.4 µM],nt,-1.8%[11.4 µM]
CCOc1ccccc1N(CC(=O)Nc1ccc2c(c1)OCCO2)S(C)(=O)=O,-5.6%,-124.8*,2.7%
CC(C)(C)NC(=S)Nc1ccc(Br)cc1,-26.5%,23.6,-29.6%
Cc1ccc(-c2nnn(CC(=O)N(CC(=O)NC(C)C)c3cnc4ccccc4c3)n2)o1,-5.6%,-29.1,-3.0%
Cc1ccc2nc(N3CCN(C=O)CC3)nc(-c3ccccc3)c2c1,-0.8%,-100.0*,nt
C/C(=C\C1CCCCC1)C(NC(=O)c1cccnc1)c1ccc(-c2ccccc2)cc1 (centres undefined),-3.0%,nt,6.8%
CCOCC(=O)Nc1nc2ccc(S(C)(=O)=O)cc2s1,2.9%,-5.7,-4.3%
COC(=O)c1cc(=O)[nH]c(=O)[nH]1,-0.5%[11.4 µM],nt,-0.5%[11.4 µM]

# Screening results from PubChem BioAssay.
